APEX1 inh: blocks human APE1 abasic DNA cleavage; P27695; recombinant APE1, TAMRA/BHQ-2 abasic DNA cleavage fluorescence; Potency, µM (series often up to 65.8 µM), for inactives: at the top dose activity change, negative = inhibition, hits mostly inhibitors; actives 0.35% (n = 350,000); AID 2517;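 further: plate controls were vehicle for no effect and reference inhibitor for full effect; nearly all actives have a fitted effect of over 55% in size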
Target sequence (P27695 whole entry, looked up): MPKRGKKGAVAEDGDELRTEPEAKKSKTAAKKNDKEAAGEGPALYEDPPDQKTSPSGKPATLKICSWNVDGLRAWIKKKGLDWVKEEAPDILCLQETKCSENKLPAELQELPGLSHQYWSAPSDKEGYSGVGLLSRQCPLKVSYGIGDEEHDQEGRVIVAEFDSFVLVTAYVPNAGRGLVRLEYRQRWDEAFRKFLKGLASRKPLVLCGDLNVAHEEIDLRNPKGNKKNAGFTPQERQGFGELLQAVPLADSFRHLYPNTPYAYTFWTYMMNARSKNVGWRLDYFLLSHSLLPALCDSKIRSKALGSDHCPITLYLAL
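Measures dequenching upon AP-site incision of a 5'-TAMRA/3'-BHQ-2 THF-containing duplex, 50 nM; human APE1 0.75 nM after 15 min room-temperature exposure to compound; kinetic three-point read at one-minute spacing.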
PGK inhibitor: blocks T. brucei phosphoglycerate kinase | Potency, µM (series often up to 57.5 µM), for the others: at the top dose activity change, negative = inhibition, usual class: inhibitors | actives 0.043% (n = 380,000) | P07378 | AID 602233 | PGK/GAPDH coupled, Kinase-Glo luminescence, 60 min; further: nearly all actives have a fitted effect of over 60% in size
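Recombinant glycosomal PGK reaction used 1,3-bisphosphoglycerate generated in-well by GAPDH (100nM final) in 100mM TEA pH 7.6, 5mM MgCl2, 0.01% Tween-20. After 60 minutes at room temperature, ATP was read by Kinase-Glo Plus luminescence end-point.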
FEN1 inhibitor: blocks human flap endonuclease 1. Recombinant FEN1 flap cleavage, fluorescence, 15 min. actives 0.35% (n = 390,000). P39748. Potency, µM (top dose mostly 114 µM), without a hit: at the top dose activity change, negative = inhibition, usual class: inhibitors; further: nearly all actives have a fitted effect of over 65% in size
Target sequence (P39748 whole entry, looked up): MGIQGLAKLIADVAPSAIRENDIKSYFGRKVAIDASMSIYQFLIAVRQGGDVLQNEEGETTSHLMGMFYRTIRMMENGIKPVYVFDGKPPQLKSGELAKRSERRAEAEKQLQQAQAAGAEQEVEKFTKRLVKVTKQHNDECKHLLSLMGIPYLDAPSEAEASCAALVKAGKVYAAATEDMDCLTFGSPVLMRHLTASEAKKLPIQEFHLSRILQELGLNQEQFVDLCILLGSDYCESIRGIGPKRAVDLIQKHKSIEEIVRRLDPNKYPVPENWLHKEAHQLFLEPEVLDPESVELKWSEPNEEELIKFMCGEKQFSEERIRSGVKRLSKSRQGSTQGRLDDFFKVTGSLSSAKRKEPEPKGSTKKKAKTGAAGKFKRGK
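With each library titrated from low to high concentration, compounds met 10 nM FEN1 for 15 min at room temperature before 50 nM substrate was added; readings at 0 and 15 min fed four-parameter Hill curve fits.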
BLM inh: blocks DNA unwinding by human BLM helicase; P54132; recombinant BLM DNA unwinding, fluorescence dequenching; Potency, µM (series often up to 56.1 µM), for the others: at the highest dose activity change, negative = inhibition, most hits filed as inhibitors; actives 0.2% (n = 350,000); AID 2528;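 further: plate controls were vehicle for no effect and no enzyme for full effect; nearly all actives have a fitted effect of over 35% in size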
RECQ1 inh-1: blocks DNA unwinding by human RECQ1; P46063; RECQ1 DNA unwinding, red fluorescence kinetic read; Potency, µM (titrated, usually from 57.3 µM), for the others: at the top dose activity, negative = inhibition, most hits filed as inhibitors; actives 0.54% (n = 240,000);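 further: plate controls were vehicle for no effect and no enzyme for full effect; nearly all actives have a fitted effect of over 30% in size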
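50 nM RECQ1T1 preincubated 15 min with compound in Tris pH 8.0 buffer with MgCl2, DTT, Tween-20 and 2.5 ug/ml poly(dI-dC); started with 200 nM TAMRA/BHQ-2 forked duplex and 2 mM ATP. Unwinding read as fluorescence (525/598 nm), two reads 2 h apart.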
RECQ1 conf: confirmation of human RECQ1 helicase inhibitors | shares compounds with RECQ1 inh-1 | RECQ1 helicase DNA unwinding, fluorescence | Potency, µM (series often up to 229 µM), inactives show top-dose activity change, negative = inhibition, usual class: inhibitors | actives 28% (n = 610); further: nearly all actives have a fitted effect of over 45% in size
RECQ1 ADP FP: counter-screen for RECQ1 inhibitors: ADP displacement; shares compounds with RECQ1 inh-1; ADP fluorescence polarization displacement counterscreen; Potency, µM (top dose mostly 228 µM), for inactives: top-dose activity change, negative = inhibition, most hits filed as inhibitors; actives 27% (n = 530); AID 2711; further: nearly all actives have a fitted effect of over 45% in size
RECQ1 inh-2: RECQ1 helicase inhibition confirmed, round 2; shares compounds with RECQ1 inh-1; recombinant RECQ1 DNA unwinding, red fluorescence; Potency, µM (series often up to 119 µM), without a hit: at the top dose activity, negative = inhibition, usual class: inhibitors; actives 15% (n = 1,100); AID 504841; further: nearly all actives have a fitted effect of over 50% in size
Active calls of the source: *; [ ] = dose if it differs, or a comment. Rows were chosen to be rich in hits. Some 0.74% of all compounds tested hit in one or more screens of this group. The call rests on the fitted dose curve; in most records, active means well fitted curve in the direction sought with a large enough effect; inconclusive means small, poorly fitted or top-dose-only effect, or another doubt; inactive means no such curve, though single readings can be large; an effect the other way counts as inactive or inconclusive. Unless noted, on the % scale 0 is the no-effect control and ±100 the full control effect; potency means the concentration at half of the fitted maximal effect.

For O=C1/C(=C/c2ccc(O)c(O)c2)Oc2ccccc21 the results were APEX1 inh inconclusive, BLM inh -28.4%, RECQ1 inh-1 inconclusive and RECQ1 inh-2 44.7µM*.
`O=C(CN1CCN(c2cccc(C(F)(F)F)c2)CC1)Nc1ccc2c(c1)OCCCO2` gave PGK inhibitor -4.1%.
For COC(=O)c1ccc2cc(OC)c(OC)cc2c1 the results were PGK inhibitor -0.1%.
For CC(NC(=O)/C(=C/c1ccc2c(c1)OCO2)NC(=O)c1cccc([N+](=O)[O-])c1)C(=O)O (stereo not given) the results were APEX1 inh 15.5%, PGK inhibitor 0.1%, FEN1 inhibitor -1.1%, BLM inh -3.7%, RECQ1 inh-1 -5.5%, RECQ1 conf 14.0% and RECQ1 ADP FP -14.8%.
For COc1ccc(OCCOc2ccccc2[N+](=O)[O-])cc1 the results were APEX1 inh -1.9%, PGK inhibitor -12.5%, FEN1 inhibitor -17.6%, BLM inh -6.9% and RECQ1 inh-1 -2.6%.
`O=C(Cc1n[nH]c(=O)c2ccccc12)OCC(=O)c1ccc(OC(F)F)cc1OC(F)F` gave APEX1 inh -5.2%, PGK inhibitor -4.0% and FEN1 inhibitor 1.0%.
For CCc1nnc(NC(=O)c2sc3nc4c(cc3c2N)CCCCC4)s1 the results were APEX1 inh -5.2%, PGK inhibitor inactive, FEN1 inhibitor 3.1%, BLM inh -6.1% and RECQ1 inh-1 -3.8%.
`COCCN1C=C(C(=O)OC)C(c2ccc3c(c2)OCO3)C(C(=O)OC)=C1` gave APEX1 inh 2.5%, PGK inhibitor -0.1%, FEN1 inhibitor -4.7%, BLM inh -6.7% and RECQ1 inh-1 inactive.
Screening Cc1cc(C2C(=O)CC(=O)CC2c2ccccc2)on1 (stereo not given) returned APEX1 inh -4.4%, PGK inhibitor -5.0%, FEN1 inhibitor 5.4%, BLM inh -14.4%, RECQ1 inh-1 25.1µM* and RECQ1 inh-2 inconclusive.
CC1=CC2=NC(=O)/C(=C\c3ccc(-c4cccc(Cl)c4)o3)C(=N)N2O1 was read as APEX1 inh -0.7%, PGK inhibitor 1.8%, FEN1 inhibitor 2.9%, BLM inh -14.9% and RECQ1 inh-1 -3.4%.
COc1ccc(Cl)cc1C(=O)Nc1cccc(-c2ccc3nncn3n2)c1 was read as APEX1 inh inconclusive, PGK inhibitor -5.7%, FEN1 inhibitor -33.0%, BLM inh -12.2%, RECQ1 inh-1 inconclusive and RECQ1 inh-2 inconclusive.
CCC1(C)Cc2c(C#N)c(SC)nc(N3CCOCC3)c2CO1 (stereo not given) was read as PGK inhibitor -0.4% and FEN1 inhibitor -18.6%.
For CC(C)[C@@H](CC(=O)N[C@@H]1CCCC[C@H]1C(=O)N[C@H](CC(=O)N[C@@H](CCC(=O)O)CC(=O)O)Cc1c[nH]c2ccccc12)NC(=O)C[C@H](Cc1c[nH]c2ccccc12)NC(=O)[C@@H]1CCCC[C@H]1N the results were APEX1 inh -0.1%, BLM inh 1.3% and RECQ1 inh-1 -8.9%.
O=C(CC1N=C2c3ccccc3N=C(SCc3ccc(Cl)cc3)N2C1=O)NCc1ccco1 (stereo not given) was read as APEX1 inh 13.2%, PGK inhibitor -5.0%, FEN1 inhibitor -14.2%, BLM inh -13.6%, RECQ1 inh-1 inconclusive and RECQ1 inh-2 inconclusive.
Cc1occc1C(=O)N1CCCC(Nc2ccc(C(C)C)cc2)C1 (stereo not given) was read as APEX1 inh 6.3%, PGK inhibitor -6.2%, FEN1 inhibitor 2.1% and BLM inh -2.2%.
`CCn1c(C(=O)NC(C)c2ccc3c(c2)OCCO3)cc2sccc21` (stereo not given) gave APEX1 inh -6.7%, PGK inhibitor inactive, FEN1 inhibitor -8.3%, BLM inh 0.2% and RECQ1 inh-1 -15.2%.
For CCOC(=O)CN1C(=O)S/C(=C/C=C/c2ccc(N(C)C)cc2)C1=O the results were APEX1 inh -6.2%, PGK inhibitor inactive, FEN1 inhibitor -12.2%, BLM inh inconclusive, RECQ1 inh-1 25.1µM* and RECQ1 inh-2 31.6µM*.
COc1ccc(/C=C2/SC(=O)N(CCNC(=O)C3CCCN3C(=O)c3cccs3)C2=O)cc1 (stereo not given) was read as APEX1 inh inconclusive, PGK inhibitor 7.6%, FEN1 inhibitor 4.1%, BLM inh -7.3% and RECQ1 inh-1 -0.8%.
Screening CC(C)=C1C(=O)NN(c2ccc(C)c(Cl)c2)C1=O returned APEX1 inh -1.0%, PGK inhibitor 1.0%, FEN1 inhibitor -3.9%, BLM inh -5.0%, RECQ1 inh-1 inconclusive and RECQ1 inh-2 -2.9%.
Screening COc1ccccc1C(=O)c1c(N)c(-c2nc(-c3ccccc3)cs2)c2ccccn12 returned FEN1 inhibitor 12.7% and BLM inh -4.2%.
`CCN1/C(=C/c2cc[n+](CCCS(=O)(=O)[O-])c3ccccc23)Sc2ccccc21` gave APEX1 inh inconclusive, PGK inhibitor -2.0%, FEN1 inhibitor inconclusive, BLM inh -12.3%, RECQ1 inh-1 inconclusive and RECQ1 inh-2 56.2µM*.
For CC(C)(O)C#Cc1ccc(CN2CCCC(CO)(Cc3cccc(Cl)c3)C2)cc1 (stereo not given) the results were APEX1 inh -2.5%, PGK inhibitor -5.1%, FEN1 inhibitor -7.7%, BLM inh -7.3%, RECQ1 inh-1 inconclusive and RECQ1 inh-2 -26.2%.
For CN(C)c1ccc(/C=C/c2c3ccccc3cc[n+]2[O-])cc1 the results were FEN1 inhibitor -2.3%.
Screening COc1ccccc1NS(=O)(=O)c1cccc(NC(=O)Nc2cccc(Cl)c2)c1 returned APEX1 inh 3.8%, PGK inhibitor -0.3%, FEN1 inhibitor 5.3%, BLM inh -9.0% and RECQ1 inh-1 2.5%.
CCOc1cc(/C=C(/NC(C)=O)C(=O)O)cc(Cl)c1OCc1cccc(Br)c1 was read as APEX1 inh 20.4%, PGK inhibitor inactive, FEN1 inhibitor 1.9%, BLM inh -2.3%, RECQ1 inh-1 -2.6%, RECQ1 conf inconclusive and RECQ1 ADP FP -9.5%.

Source: PubChem BioAssay
